Laboratory results reported in PubChem BioAssay (NCI).
“And” between values parts separate entries of the source, which are not always exact repeats. Equal entries are not always repeated. The panel holds about 83,000 compounds, 20% with a hit somewhere; the sample as a whole holds those more often.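 Cells were grown in 96-well plates and exposed to the test compound at a single concentration for 48 hours; results are reported as percent growth, with values below 10 considered active.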 Values without a mark were called inactive. The source made the active and inactive calls.

Each molecule was assayed on MDA-MB-468 breast (assay: NCI-60 one-dose screen, 48 h (100 = growth as untreated, 0 = no growth, -100 = all killed)). Details: 10 µM unless noted.

Row | Compound | growth
1 | O=C(CSc1nnc(-c2cccs2)n1-c1ccccc1)Nc1ccccc1 | 49.1%
2 | COc1ccc(-c2nc3ncccn3c2-c2nnc(-c3ccc(F)cc3)o2)cc1 | 100%
3 | O=C(Nc1cccc(-n2cc(-c3ccncc3)c(-c3cc(O)cc(Cl)c3)n2)c1)c1cc(C(F)(F)F)cc(C(F)(F)F)c1 | 31.2%
4 | COc1ccc(C(=O)COC(=O)[C@H](C[Se][Se]C[C@H](NC(=O)c2ccc(Br)cc2F)C(=O)OCC(=O)c2ccc(OC)cc2)NC(=O)c2ccc(Br)cc2F)cc1 | -51.3% (active)
5 | Cc1ccc2nc(Cl)cc(=O)n2c1 | 112%
6 | CCCCCO/N=C\c1c2c(O)c3c(O)c(C)c4c(c3c1O)C(=O)C(C)(O/C=C\C(OC)C(C)C(OC(C)=O)C(C)C(O)C(C)C(O)C(C)/C=C\C=C(\C)C(=O)N2)O4 (stereo not given) | 0.538% (active)
7 | O=C(/C=C/c1cccc(F)c1)c1cccc(OCCCOc2cccc(C(=O)/C=C/c3cccc(F)c3)c2)c1 | 75.2%
8 | Nc1ncnc2c1ncn2C1OC(COC(c2ccccc2)(c2ccccc2)c2ccccc2)C(O)C1O (stereo not given) | 89%
9 | N/C(=N\S(=O)(=O)c1ccccc1)Nc1nc2ccccc2s1 | 91%
10 | CC(C)C[C@H](NC(=O)[C@@H](Cc1ccccc1)n1ccc(Nc2ccccc2)cc1=O)B(O)O | -19.8% (active)
11 | COc1cc(C2NC(c3cc(OC)c(OC)c(OC)c3)C(C#N)(C#N)C2(C#N)C#N)cc(OC)c1OC (stereo not given) | 93.2%
12 | c1ccc(CNc2ncnc3scc(-c4cccs4)c23)nc1 | 12%
13 | CC(C)CCC[C@@H](C)[C@H]1CC[C@H]2[C@@H]3CC=C4C[C@@H](C(C(=O)O)C(=O)O)CC[C@]4(C)[C@H]3CC[C@]12C | -32% (active)
14 | CC(C)NS(=O)(=O)c1cccc(-c2ccc3c4c(n(CCCN(C)C)c(=O)c3c2)-c2ccccc2C4=O)c1 | 99.3%
15 | CC1(C)[C@@H](O[C@@H]2OC[C@@H](O[C@@H]3O[C@H](CO)[C@@H](O)[C@H](O)[C@H]3O[C@@H]3OC[C@@H](O)[C@H](O)[C@H]3O)[C@H](O)[C@H]2O[C@@H]2O[C@H](CO)[C@@H](O)[C@H](O)[C@H]2O)CC[C@]2(C)[C@H]3CC[C@]45OC[C@@]6(CC[C@](C)(C=O)C[C@H]64)[C@H](O)C[C@@]5(C)[C@]3(C)CC[C@@H]12 | -71.2% (active)
16 | Cc1ccc(-c2nn(Cc3cn(-c4cc(C)nc5ccccc45)nn3)c3ncnc(N)c23)cc1 | 15.4%
17 | CC12CCC3C(=CCc4cc(O)ccc43)C1CCC2=O (stereo not given) | 96.9%
18 | O=C(O)c1ccc2c(c1)C(=O)N(Cc1ccccc1)C2=O | 96.2%
19 | Nc1nc(Nc2cc(Cl)cc(Cl)c2)nn1S(=O)(=O)c1ccc2ccccc2c1 | 66.3%
20 | CCOC(=O)c1cnc2sc(-c3ccc(OC)cc3)nc2c1Cl | 90.4%

Row | Compound | growth
21 | CC(C)(C)c1ccc(C(O)CCCN2CCC(C(O)(c3ccccc3)c3ccccc3)CC2)cc1 (stereo not given) | -97.1% (active)
22 | COc1ccc2[nH]c(O)c(/C=c3/ccc4c(c3)N=C(c3ccc(C(F)(F)F)cc3)N=4)c2c1 | 93.8%
23 | COc1ccc(C2C(C#N)=C(N)Oc3c2sc2c(F)cccc32)cc1 (stereo not given) | 40.6%
24 | COc1cccc2c1C(=O)c1c(O)c3c(c(O)c1C2=O)C[C@@](O)(C(C)=O)C[C@@H]3O[C@H]1C[C@H](N)[C@H](O)[C@H](C)O1 | -72.5% (active)
25 | CC1(COc2ccc3c(c2)ncn3-c2ccc3cccc(N4CCC(N)CC4)c3n2)COC1 | -20.6% (active)
26 | O=C(Cn1cc(CN2C(=O)c3ccccc3S2(=O)=O)nn1)Nc1nc2ccccc2s1 | 130%
27 | O=C(NNc1nc2cc(F)ccc2n2c(CN3CCOCC3)ccc12)c1ccccc1 | -27.9% (active)
28 | COc1ccc(C(=O)/C=C/c2sc(Cl)nc2Cl)cc1 | -13.8% (active)
29 | Cc1nn(-c2ccc(Br)cc2)c2nc3c(nc12)C(=O)C(=O)c1ccccc1-3 | 95.1%
30 | CC(C)N(CCCC#N)C(C)C | 104%
31 | C#CCOc1cccc(-c2ncnc3cc(NC(=O)CCl)ccc23)c1 | -57.3% (active)
32 | O=S(=O)(NCCNc1nccc(-c2c(-c3cccc(O)c3)nc3sccn23)n1)c1ccc(F)cc1 | 64.8%
33 | O=c1c2c(c(=O)n1O)c1c3ccc[nH]c3nc1c1nc3[nH]cccc3c12 | 64%
34 | Cc1cc(O)c2c(c1)C(=O)C(c1c(C)cc3c(c1O)C(=O)C=CC3=O)=CC2=O | 53.2%
35 | O=C(Nc1ccc(Cl)cc1)c1cc2c(cc1O)[nH]c1ccccc12 | -17.6% (active)
36 | FC(F)(F)c1ccc(-c2cnc(-c3nn[nH]n3)nc2NC2CCCCCC2)cc1 | 68.5% [50 µM]
37 | COc1ccc(C(=O)/C=C/c2cc(-c3ccc(OC)c(OC)c3)n[nH]2)cc1OC | -71.6% (active)
38 | Cc1sc2nc(NCc3ccccc3)[nH]c(=O)c2c1C | 23.7%
39 | Oc1nc(NCCc2ccccc2)sc1/C=C1\C=Nc2ncccc21 | -2.06% (active) and -14.5% (active)
40 | CCCCOc1cc(C(=O)NCCN(CC)CC)c2ccccc2n1 | 81.3% and 94.3%
